Experiment [1] can be described thus: resazurin metabolic signal in HepG2 cells – cell-based, resazurin fluorescence, 24 h, PK04 Diversity Set, profiling panel (AID 1172). The following applies: HepG2 viability, higher = more signal. For orientation: Alamar Blue is a resazurin reagent that responds to reducing activity.
Experiment [2] is described as follows: budding yeast growth changes without added modifier – OD600, strain BY4716, 24 h, basal condition, primary screen (AID 1173). The settings on record: S. cerevisiae BY4716 growth, OD600, 24 h; higher = more signal, called active from +8 up or from −8 down.
Experiment [3] in a line: viability profiling in MM1S myeloma cells – cell-based, resazurin fluorescence, basal, 24 h, PK04 Diversity Set, profiling panel (AID 1174). The following applies: higher = more signal, called active from +8 up or from −8 down.
Experiment [4] concerns the target Dihydroorotate dehydrogenase (quinone), mitochondrial (Plasmodium falciparum (isolate 3D7)) (UniProt Q08210). Briefly: inhibition of P. falciparum DHODH – biochemical, C-terminal His tag, absorbance 600 nm, primary screen (AID 1175).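 Note: recombinant parasite enzyme with a five histidine tag at its C terminus.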 The settings on record: PfDHODH enzyme, DCIP absorbance 600 nm; higher = more signal, called active from +8 up or from −8 down.
A short description of experiment [5]: inhibition of PAO1 biofilm formation – strain PAO1, LB-PBS medium, absorbance 600 nm, primary screen (AID 1176). The following applies: P. aeruginosa PAO1 growth/biofilm, A600, 12 h; higher = more signal.
Experiment [6] can be described thus: growth modulation of vineyard yeast isolate – strain RM11-1a, OD600, basal, 24 h, primary screen (AID 1177).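 Note: cultures grown under basal conditions with no added stressor.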 The settings on record: S. cerevisiae RM11-1a growth, OD600, 24 h; higher = more signal, called active from +8 up or from −8 down.
The nature of experiment [7]: growth of efflux-deficient E. coli DRC39 – strain DRC39, OD650, 24 h, E. coli filamentation inducers, primary screen (AID 1178).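 Note: growth measured as culture turbidity by optical density at 650 nm.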 The following applies: E. coli DRC39 acrAB, higher = more signal, called active from +8 up or from −8 down.
A short description of experiment [8]: growth of efflux-deficient E. coli DRC39 – strain DRC39, OD650, 48 h, E. coli filamentation inducers, primary screen (AID 1179).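 Note: screen aims at cell division blockers that make cells filament.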 The following applies: E. coli DRC39 delta-acrAB growth, higher = more signal, called active from +8 up or from −8 down.
The nature of experiment [9]: viability profiling in RPMI8226 myeloma cells – cell-based, resazurin fluorescence, basal, 24 h, PK04 Diversity Set, profiling panel (AID 1180).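 Note: RPMI8826 multiple myeloma cell line at 5000 cells per well.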 The settings on record: higher = more signal.
The target in experiment [10] is E3 ubiquitin-protein ligase XIAP (Homo sapiens) (UniProt P98170). Nature of the experiment: small molecules binding XIAP protein – biophysical, small-molecule microarray, fluorescence 635 nm, primary screen (AID 1181).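 Note: score merges 667 nm emission and signal to noise over triplicate slides.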 The following applies: higher = more signal.
Sequence of E3 ubiquitin-protein ligase XIAP (Homo sapiens) (P98170 whole entry, looked up, the tested form may be a part): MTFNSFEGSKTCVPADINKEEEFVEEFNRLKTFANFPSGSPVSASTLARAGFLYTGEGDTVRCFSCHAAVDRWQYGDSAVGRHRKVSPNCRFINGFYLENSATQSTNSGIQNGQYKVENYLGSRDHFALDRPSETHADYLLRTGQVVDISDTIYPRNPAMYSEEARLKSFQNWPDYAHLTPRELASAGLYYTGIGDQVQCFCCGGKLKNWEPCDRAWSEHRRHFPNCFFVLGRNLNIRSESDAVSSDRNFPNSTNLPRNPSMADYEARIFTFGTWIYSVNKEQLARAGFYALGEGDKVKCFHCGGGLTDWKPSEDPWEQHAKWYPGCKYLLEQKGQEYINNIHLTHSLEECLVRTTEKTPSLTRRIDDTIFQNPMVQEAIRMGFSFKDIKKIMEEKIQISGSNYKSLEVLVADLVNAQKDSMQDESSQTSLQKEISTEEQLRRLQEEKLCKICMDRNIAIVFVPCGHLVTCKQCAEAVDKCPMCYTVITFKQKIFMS
Experiment [11] relates to XIP peptide (Xip251-270) binding. Briefly: XIP fragment 251-270 binding compounds – biochemical, small-molecule microarray, fluorescence 635/667 nm, 0.1 µg/mL protein, primary screen (AID 1182). The settings on record: fluorescent protein binding, 635 nm, higher = more signal, called active from +8 up or from −8 down.
Experiment [12] concerns XIP peptide (Xip251-270). Briefly: compounds binding XIP fragment 251-270 – biochemical, small-molecule microarray, fluorescence 635/667 nm, 0.5 µg/mL protein, primary screen (AID 1183). The following applies: fluorescence 635 nm, higher = more signal.
A short description of experiment [13]: blood-stage malaria parasite viability loss – strain 3D7, DAPI fluorescence, 100 nL, primary screen (AID 1184).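 Note: parasites grown inside human red blood cells in medium with human serum.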 The settings on record: P. falciparum 3D7 growth, 3 d, higher = more signal.
Experiment [14] has as its target Homeobox protein Hox-A13 (Mus musculus) (UniProt Q62424). Briefly: disruptors of Hoxa13 oligonucleotide interaction – biochemical, fluorescence polarization, labeled oligonucleotide, primary screen (AID 1185). The following applies: Hoxa13:DNA binding, 15 min, higher = more signal, called active from +8 up or from −8 down.
Experiment [15] is described as follows: blockers of DNA damage checkpoint Chk1 activation – imaging, HeLa, hydroxyurea, phospho-Chk1 antibody, percent positive cells, primary screen (AID 1186). The settings on record: hydroxyurea-induced phospho-Chk1 immunofluorescence imaging, higher = more signal.
Experiment [16] can be described thus: blockers of DNA damage checkpoint Chk1 activation – imaging, HeLa, hydroxyurea, phospho-Chk1 nuclear intensity, primary screen (AID 1187). The following applies: hydroxyurea-induced phospho-Chk1 immunofluorescence imaging, higher = more signal.

The source made the active and inactive calls. Unless noted, the rule behind the calls is not given here.

Sequence of Homeobox protein Hox-A13 (Mus musculus) (Q62424 whole entry, looked up): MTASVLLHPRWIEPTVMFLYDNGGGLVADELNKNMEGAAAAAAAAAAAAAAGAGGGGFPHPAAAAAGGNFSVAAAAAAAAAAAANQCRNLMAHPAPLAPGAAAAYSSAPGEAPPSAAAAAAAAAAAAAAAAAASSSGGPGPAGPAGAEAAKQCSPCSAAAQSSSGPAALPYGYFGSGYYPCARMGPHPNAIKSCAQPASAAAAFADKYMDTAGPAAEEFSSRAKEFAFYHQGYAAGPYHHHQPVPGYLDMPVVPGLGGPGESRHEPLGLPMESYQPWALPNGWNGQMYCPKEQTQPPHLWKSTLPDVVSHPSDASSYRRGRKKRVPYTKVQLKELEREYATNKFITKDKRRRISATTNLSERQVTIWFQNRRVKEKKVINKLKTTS
Sequence of Dihydroorotate dehydrogenase (quinone), mitochondrial (Plasmodium falciparum (isolate 3D7)) (Q08210 whole entry, looked up): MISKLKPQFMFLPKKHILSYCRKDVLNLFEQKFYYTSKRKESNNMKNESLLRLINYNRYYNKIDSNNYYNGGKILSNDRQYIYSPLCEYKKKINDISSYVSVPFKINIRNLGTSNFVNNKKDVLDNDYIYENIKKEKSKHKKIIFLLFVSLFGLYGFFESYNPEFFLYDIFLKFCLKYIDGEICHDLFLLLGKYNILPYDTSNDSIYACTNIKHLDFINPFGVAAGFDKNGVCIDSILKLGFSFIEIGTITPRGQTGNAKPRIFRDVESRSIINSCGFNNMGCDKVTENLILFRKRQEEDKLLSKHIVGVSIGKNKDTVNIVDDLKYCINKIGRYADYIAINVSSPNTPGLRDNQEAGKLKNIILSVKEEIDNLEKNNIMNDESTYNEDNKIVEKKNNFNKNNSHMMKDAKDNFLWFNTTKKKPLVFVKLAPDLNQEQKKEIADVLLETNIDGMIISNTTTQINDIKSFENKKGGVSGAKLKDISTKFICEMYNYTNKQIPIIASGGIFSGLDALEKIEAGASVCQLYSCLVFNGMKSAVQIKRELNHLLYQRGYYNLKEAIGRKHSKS

`CC=CC(O)C1C=CC2C(=O)N(C)C(=O)C2N1N1CCCCC1` (centres undefined): the z-score was -0.245 in experiment [1]; 0.383 (inactive) in [2]; -0.986 (inactive) in experiment [3]; 0.378 (inactive) in experiment [5]; -0.714 (inactive) in [6]; -1.07 (inactive) in experiment [7]. In addition, the z-score in experiment [8] was -0.923 (inactive); in experiment [9] it was -1.36; in [13], 0.884; in experiment [14], -7.38 (inactive); in experiment [15] it was 0.436 (inactive); in [16], -0.297 (inactive). Also, the composite z-score in experiment [4] is -0.811 (inactive); in experiment [10], -0.114; in experiment [11] it was 0.102 (inactive); in [12], 0.759.
In the case of `CC=CC(O)C1C=CC2C(=O)N(c3ccccc3)C(=O)C2N1Nc1ccccc1` (centres undefined), the z-score was 0.965 in experiment [1]; -1.01 (inactive) in [2]; 0.171 (inactive) in [3]; 1.89 (inactive) in [5]; -0.564 (inactive) in [6]; 0.176 (inactive) in experiment [7]. The z-score in experiment [8] was 0.412 (inactive); in [9], 0.394; in experiment [13], -0.0445; in [14], -4.14 (inactive); in [15], 0.0716 (inactive); in experiment [16], -0.167 (inactive). Also, the composite z-score in experiment [4] was -0.174 (inactive); in [10] it was 0.649; in experiment [11] it was 0.228 (inactive); in [12], 0.813.
Turning to `COc1ccc([Si](C)(C)[C@H]2[C@H](CCO)O[C@@]3(C(=O)N(Cc4cccc(N5CCCCC5=O)c4)c4ccccc43)[C@@H]2C)cc1`, the z-score is -4.02 in experiment [1]; -0.732 (inactive) in experiment [2]; -7.24 (inactive) in [3]; 0.969 (inactive) in experiment [5]; 4.44 (inactive) in experiment [6]; 1.83 (inactive) in experiment [7]. Besides, the z-score in experiment [8] was 1.26 (inactive); in [9], -4.57; in experiment [13], -2.7; in experiment [14], -5.06 (inactive); in experiment [15], -1.36 (inactive); in [16], -0.572 (inactive). Moreover, the composite z-score is -2.94 (inactive) in experiment [4], -0.031 in experiment [10], 1.41 (inactive) in experiment [11] and 0.589 in experiment [12].
`CC(C)OC(=O)CC(=O)CC(O)c1cccc(C#N)c1` (centres undefined): the z-score in [1] was 0.532; in experiment [2], -0.167 (inactive); in [3], 0.343 (inactive); in [5] it was 0.533 (inactive); in experiment [6], -0.828 (inactive); in experiment [7], 0.283 (inactive). In addition, the z-score is 1.93 (inactive) in [8]; -0.0069 in experiment [9]; 0.612 in experiment [13]; -0.542 (inactive) in [14]; -0.467 (inactive) in experiment [15]; -0.295 (inactive) in experiment [16]. In addition, the composite z-score in [4] was -1.29 (inactive); in experiment [10] it was -0.267; in experiment [11], 0.768 (inactive); in [12], 0.778.
Regarding `NC(=O)NCC#Cc1ccc2c(c1)[C@]1(C(=O)N2)[C@H](C(=O)Nc2nc3ccccc3s2)[C@H]2C(=O)O[C@H](c3ccccc3)[C@H](c3ccccc3)N2[C@@H]1c1ccc(O)cc1`, the z-score in experiment [1] was 0.493; in experiment [2], 3.37 (inactive); in [3], 0.917 (inactive); in [5], 2.87 (inactive); in experiment [6] it was 5.05 (inactive); in experiment [7] it was 0.296 (inactive). Further, the z-score was 0.321 (inactive) in experiment [8]; -0.253 in experiment [9]; -0.905 in experiment [13]; 0.916 (inactive) in experiment [14]; 0.118 (inactive) in experiment [15]; 0.194 (inactive) in [16]. Besides, the composite z-score in [4] is 0.9 (inactive); in [10] it was -0.0337; in experiment [11], 0.207 (inactive); in experiment [12], 0.6.
`CCOC(=CC(=O)OC)CC(O)c1cccc(Cl)c1` (centres undefined): the z-score is 0.217 in experiment [1]; -8.62 (active) in [2]; -0.0412 (inactive) in experiment [3]; 0.16 (inactive) in experiment [5]; -2.91 (inactive) in [6]; 0.121 (inactive) in experiment [7]. The z-score in experiment [8] was 1.08 (inactive); in [9] it was 0.404; in [13] it was -0.368; in [14] it was -3.53 (inactive); in experiment [15], -0.119 (inactive); in experiment [16], 0.219 (inactive). In addition, the composite z-score in experiment [4] was -1.92 (inactive); in experiment [10], -0.0091; in experiment [11] it was 2.68 (inactive); in experiment [12], 0.893.
On to `O=C(CCCCCCC(=O)Nc1ccccc1)N/N=C/c1ccccc1`, for which the z-score in experiment [1] was 0.327; in [2], 0.141 (inactive); in experiment [3], 0.532 (inactive); in [5], 0.437 (inactive); in [6], 0.678 (inactive); in experiment [7], 0.83 (inactive). Also, the z-score in experiment [8] is 0.159 (inactive); in experiment [9] it was 0.718; in experiment [13], 1.01; in experiment [14], 0.458 (inactive); in experiment [15] it was -0.156 (inactive); in [16], -0.425 (inactive). In addition, the composite z-score was -0.543 (inactive) in experiment [4], 0.248 in experiment [10], -0.531 (inactive) in [11] and -0.57 in experiment [12].
`COC(=O)[C@@]1(Cc2ccc(OC)cc2)[C@H]2c3cc(C(=O)N4CCCC4)n(CCc4cc5ccccc5[nH]4)c3C[C@H]2CN1C(=O)c1ccccc1`: the z-score in experiment [1] is -0.406; in experiment [2], 1.3 (inactive); in [3], -1.24 (inactive); in experiment [5], 0.756 (inactive); in experiment [6], 1.03 (inactive); in experiment [7], 0.009 (inactive). Besides, the z-score in experiment [8] is -0.655 (inactive); in [9], -0.818; in [13], -1.66; in experiment [14], -1.91 (inactive); in experiment [15], -0.203 (inactive); in experiment [16], -0.0973 (inactive). Besides, the composite z-score in experiment [4] was 0.203 (inactive); in experiment [10], -0.0685; in [11] it was 1.64 (inactive); in experiment [12] it was 0.685.
Consider `C=CC[C@@]1(C(=O)O)N=C(c2ccc(OCCCO)cc2)O[C@@H]1c1ccccc1`, for which the z-score was 1.53 in experiment [1]; -1.07 (inactive) in [2]; 0.753 (inactive) in [3]; -0.568 (inactive) in [5]; 0.0596 (inactive) in [6]; -0.0277 (inactive) in experiment [7]. Further, the z-score in experiment [8] was 1.2 (inactive); in experiment [9] it was 1.4; in experiment [13], -0.441; in experiment [14], -4.13 (inactive); in experiment [15], -0.106 (inactive); in [16] it was -0.0411 (inactive). In addition, the composite z-score in experiment [4] was 0.977 (inactive); in experiment [10], 0.559; in [11], 0.759 (inactive); in [12] it was 0.994.

Values taken from PubChem BioAssay.
